Several values for one entry are separate records, joined by “and”; a condition that tells them apart may be missing. Equal entries are not always repeated. Activity calls are given as the source filed them. Calls follow the shape of the full dose curve.

These results are taken from PubChem BioAssay (NCATS).
Potency is read from the fitted curve at half-maximal effect.

The nature of one test: qHTS drug screen for cell cycle checkpoint inhibitors in PARPi-resistant BRCA-mutant ovarian cancer cell lines. (AID 1963452). To be noted: PEO1/OlaR viability, CellTiter-Glo luminescence, 96 h. The method, boiled down: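 PEO1, PEO4 and PEO1/OlaR ovarian cancer cells, 600 per well, exposed 96 h at 37C to a dilution series. Viability read by CellTiter-Glo luminescence, normalized to DMSO and empty wells; activity summarized as Z-AUC.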
In general terms: Quantitative high-throughput screening tests each substance at several concentrations.
Take `CO[C@@H](C)Cn1c(=O)n(C)c2cnc3ccc(-c4cncc(C(C)(C)O)c4)cc3c21`: the Potency was 2190 nM (active).
For `CCN1CCN(Cc2ccc(NC(=O)Nc3ccc(Oc4cc(NC)ncn4)cc3)cc2C(F)(F)F)CC1`, the Potency was 4900 nM (active).
`Cc1cc(Nc2cc(N3CCN(C)CC3)nc(/C=C/c3ccccc3)n2)n[nH]1`: the Potency was 490 nM (active).
In the case of `C#CC[C@H](c1nc2cc(Cl)ccc2c(=O)n1Nc1ccccc1)N(CCCN)C(=O)c1cccc(Cl)c1F`, the Potency was 1230 nM (active).
Same read-out and setting: in the case of `COc1cc(OC)c(/C=C/S(=O)(=O)Cc2ccc(OC)c(NCC(=O)O)c2)c(OC)c1` it was 19.5 nM (active); in that of `COc1cc2ncnc(Nc3ccc(F)c(Cl)c3)c2cc1NC(=O)/C=C/CN1CCCCC1`, 6920 nM (active); in that of `COc1cccc(Nc2ncnn3ccc(CN4CC[C@@H](N)[C@H](O)C4)c23)c1`, 2190 nM (active).

The test is the same for the next values; noted with them: PEO1/OlaR viability, CellTiter-Glo luminescence, 96 h; stronger effect = lower value.
As for `COc1ccc(C(=O)C2CCN(CC(=O)N(Cc3nc4c(c(=O)[nH]3)COCC4)CC3CC3)CC2)cc1`, the Z-AUC was -0.974 (inactive).
On the same count and under the same terms, with `Cc1cc(O)c(-c2ccc([C@@H](C)CN(C)C)cc2)c2c1[nH]c(=O)c1sccc12` the figure was -1.8 (inactive); with `CN1CCN(C2CCC(n3cc(-c4ccc(Oc5ccccc5)cc4)c4c(N)ncnc43)CC2)CC1` (stereo not drawn), -1.03 (inactive); with `Cc1c(C(=O)N2CCOc3ccc(-c4ccc(N)nc4)cc3C2)ccc(S(C)(=O)=O)c1F`, 0.331 (inactive).
Still for that read-out and setting: in the case of `CCN1CCN(Cc2ccc(NC(=O)c3ccc(C)c(/C=C/c4cnc5[nH]ccc5c4OC)c3)cc2C(F)(F)F)CC1` it was -1.16 (inactive); in that of `CN(C)C/C=C/C(=O)Nc1cccc(C(=O)Nc2cccc(Nc3ncc(Cl)c(-c4c[nH]c5ccccc45)n3)c2)c1`, -1.57 (inactive).
On the same count and under the same terms, in the case of `CO[C@H]1C[C@@H]2CC[C@@H](C)[C@@](O)(O2)C(=O)C(=O)N2CCCC[C@H]2C(=O)O[C@H]([C@H](C)C[C@@H]2CC[C@@H](OP(C)(C)=O)[C@H](OC)C2)CC(=O)[C@H](C)/C=C(\C)[C@@H](O)[C@@H](OC)C(=O)[C@H](C)C[C@H](C)/C=C/C=C/C=C/1C` it was 0.099 (inactive); in that of `CC#CC(=O)N1CCC[C@H]1c1nc(-c2ccc(C(=O)Nc3ccccn3)cc2)c2c(N)nccn12`, -0.264 (inactive).
Regarding `COC(=O)N[C@@H](C)CNc1nccc(-c2cn(C(C)C)nc2-c2cc(Cl)cc(NS(C)(=O)=O)c2F)n1`, the Z-AUC is -0.294 (inactive).
The same measure, in the same setting: in the case of `CCOCc1nc2c(N)nc3ccccc3c2n1CC(C)(C)O` it was -0.746 (inactive).
The same measure, in the same setting: in the case of `CCNC(=O)Nc1ncc(-c2cc(-c3c(C)cc(OC)cc3C)nc(-c3cnccn3)n2)s1` it was 0.457 (inactive).
`O=C(/C=C\n1cnc(-c2cc(C(F)(F)F)cc(C(F)(F)F)c2)n1)N1CC(F)(F)C1`: the Z-AUC is -0.848 (inactive).
Consider `CC[C@]1(O)CC2CN(CCc3c([nH]c4ccccc34)[C@@](C(=O)OC)(c3cc4c(cc3OC)N(C)[C@H]3[C@@](O)(C(=O)OC)[C@H](OC(C)=O)[C@]5(CC)C=CCN6CC[C@]43[C@@H]65)C2)C1` (stereo partly drawn), for which the Z-AUC was -0.152 (inactive).
Still for that read-out and setting: with `O=C(/C=C/c1cccc(S(=O)(=O)Nc2ccccc2)c1)NO` the figure was -0.934 (inactive); with `CC[C@@](C)(Nc1ccnc(-c2c[nH]c3ncccc23)n1)C(=O)NCC(F)(F)F`, -1.18 (inactive); with `Cc1ccc(-c2ccc3c(ccc4sc5c(c43)NC[C@@H](C)NC5=O)n2)cn1`, -0.119 (inactive).
In the case of `CS(=O)(=O)N1CCC(NC(=O)c2[nH]ncc2NC(=O)c2c(Cl)cccc2Cl)CC1`, the Z-AUC is -1.39 (inactive).
As to `Cc1cc(OCc2nnc(SC3CCCC3)n2-c2cccnc2)ccc1-c1ccc(S(C)(=O)=O)cc1`, the Z-AUC was -1.33 (inactive).
Turning to `c1cc(Nc2cc(C3CC3)[nH]n2)nc(Nc2ccc3nc[nH]c3c2)n1`, the Z-AUC was -1.72 (inactive).
With `COC(=O)N(C)c1c(N)nc(-c2nn(Cc3ccccc3F)c3ncccc23)nc1N`, the Z-AUC is 0.294 (inactive).
For `CC[C@]12C=CCN3CC[C@@]4(c5cc([C@@]6(C(=O)OC)C[C@H]7C[C@@H](C(C)(F)F)CN(Cc8c6[nH]c6ccccc86)C7)c(OC)cc5N(C)[C@H]4[C@@](O)(C(=O)OC)[C@@H]1OC(C)=O)[C@@H]32`, the Z-AUC is -2.08 (inactive) and -1.5 (inactive).
In the case of `Cc1ccc(S(=O)(=O)Cc2nc(-c3ccc(C(=O)NCc4cccnc4)cc3)oc2C)cc1`, the Z-AUC is -1.97 (inactive).

The same test, now with this note: PEO1/OlaR viability, CellTiter-Glo luminescence, 96 h; measured here: PEO1 parental Z-AUC; stronger effect = lower value.
On to `COc1ccc(C(=O)C2CCN(CC(=O)N(Cc3nc4c(c(=O)[nH]3)COCC4)CC3CC3)CC2)cc1`, for which the Z-AUC was -0.643.
On to `CO[C@@H](C)Cn1c(=O)n(C)c2cnc3ccc(-c4cncc(C(C)(C)O)c4)cc3c21`, for which the Z-AUC was -2.24.
Consider `Cc1cc(O)c(-c2ccc([C@@H](C)CN(C)C)cc2)c2c1[nH]c(=O)c1sccc12`, for which the Z-AUC is -2.07.
In the case of `CN1CCN(C2CCC(n3cc(-c4ccc(Oc5ccccc5)cc4)c4c(N)ncnc43)CC2)CC1` (stereo not drawn), the Z-AUC is -1.14.
`Cc1c(C(=O)N2CCOc3ccc(-c4ccc(N)nc4)cc3C2)ccc(S(C)(=O)=O)c1F`: the Z-AUC was 0.561.
On the same count and under the same terms, in the case of `CCN1CCN(Cc2ccc(NC(=O)c3ccc(C)c(/C=C/c4cnc5[nH]ccc5c4OC)c3)cc2C(F)(F)F)CC1` it was -1.48; in that of `CN(C)C/C=C/C(=O)Nc1cccc(C(=O)Nc2cccc(Nc3ncc(Cl)c(-c4c[nH]c5ccccc45)n3)c2)c1`, -1.76.
In the case of `CCN1CCN(Cc2ccc(NC(=O)Nc3ccc(Oc4cc(NC)ncn4)cc3)cc2C(F)(F)F)CC1`, the Z-AUC is -1.75.
Still for that read-out and setting: with `Cc1cc(Nc2cc(N3CCN(C)CC3)nc(/C=C/c3ccccc3)n2)n[nH]1` the figure was -1.58.
In the case of `C#CC[C@H](c1nc2cc(Cl)ccc2c(=O)n1Nc1ccccc1)N(CCCN)C(=O)c1cccc(Cl)c1F`, the Z-AUC was -1.73.
The same measure, in the same setting: with `CO[C@H]1C[C@@H]2CC[C@@H](C)[C@@](O)(O2)C(=O)C(=O)N2CCCC[C@H]2C(=O)O[C@H]([C@H](C)C[C@@H]2CC[C@@H](OP(C)(C)=O)[C@H](OC)C2)CC(=O)[C@H](C)/C=C(\C)[C@@H](O)[C@@H](OC)C(=O)[C@H](C)C[C@H](C)/C=C/C=C/C=C/1C` the figure was 0.103; with `CC#CC(=O)N1CCC[C@H]1c1nc(-c2ccc(C(=O)Nc3ccccn3)cc2)c2c(N)nccn12`, 0.632.
Consider `COC(=O)N[C@@H](C)CNc1nccc(-c2cn(C(C)C)nc2-c2cc(Cl)cc(NS(C)(=O)=O)c2F)n1`, for which the Z-AUC was -0.151.
On to `CCOCc1nc2c(N)nc3ccccc3c2n1CC(C)(C)O`, for which the Z-AUC is -0.509.
For `CCNC(=O)Nc1ncc(-c2cc(-c3c(C)cc(OC)cc3C)nc(-c3cnccn3)n2)s1`, the Z-AUC is 1.44.
On the same count and under the same terms, with `O=C(/C=C\n1cnc(-c2cc(C(F)(F)F)cc(C(F)(F)F)c2)n1)N1CC(F)(F)C1` the figure was -1.85; with `COc1cc(OC)c(/C=C/S(=O)(=O)Cc2ccc(OC)c(NCC(=O)O)c2)c(OC)c1`, -2.09; with `CC[C@]1(O)CC2CN(CCc3c([nH]c4ccccc34)[C@@](C(=O)OC)(c3cc4c(cc3OC)N(C)[C@H]3[C@@](O)(C(=O)OC)[C@H](OC(C)=O)[C@]5(CC)C=CCN6CC[C@]43[C@@H]65)C2)C1` (stereo partly drawn), -1.01.
Still for that read-out and setting: with `O=C(/C=C/c1cccc(S(=O)(=O)Nc2ccccc2)c1)NO` the figure was -1.03.
The same measure, in the same setting: with `COc1cc2ncnc(Nc3ccc(F)c(Cl)c3)c2cc1NC(=O)/C=C/CN1CCCCC1` the figure was -1.17; with `CC[C@@](C)(Nc1ccnc(-c2c[nH]c3ncccc23)n1)C(=O)NCC(F)(F)F`, -0.201.
Regarding `Cc1ccc(-c2ccc3c(ccc4sc5c(c43)NC[C@@H](C)NC5=O)n2)cn1`, the Z-AUC was found to be 0.305.
Same read-out and setting: in the case of `CS(=O)(=O)N1CCC(NC(=O)c2[nH]ncc2NC(=O)c2c(Cl)cccc2Cl)CC1` it was -1.73.
As to `COc1cccc(Nc2ncnn3ccc(CN4CC[C@@H](N)[C@H](O)C4)c23)c1`, the Z-AUC was -1.46.
Turning to `Cc1cc(OCc2nnc(SC3CCCC3)n2-c2cccnc2)ccc1-c1ccc(S(C)(=O)=O)cc1`, the Z-AUC is -3.
The same measure, in the same setting: with `c1cc(Nc2cc(C3CC3)[nH]n2)nc(Nc2ccc3nc[nH]c3c2)n1` the figure was -2.08; with `COC(=O)N(C)c1c(N)nc(-c2nn(Cc3ccccc3F)c3ncccc23)nc1N`, 0.888; with `CC[C@]12C=CCN3CC[C@@]4(c5cc([C@@]6(C(=O)OC)C[C@H]7C[C@@H](C(C)(F)F)CN(Cc8c6[nH]c6ccccc86)C7)c(OC)cc5N(C)[C@H]4[C@@](O)(C(=O)OC)[C@@H]1OC(C)=O)[C@@H]32`, -0.895 and -0.96.
As for `Cc1ccc(S(=O)(=O)Cc2nc(-c3ccc(C(=O)NCc4cccnc4)cc3)oc2C)cc1`, the Z-AUC is -3.12.
